Results filed as inconclusive are left out. Entries that show only a call come without a potency. Activity calls are given as the source filed them. The call rests on the fitted dose curve; in most records, active means well fitted curve in the direction sought with a large enough effect; inconclusive means small, poorly fitted or top-dose-only effect, or another doubt; inactive means no such curve, though single readings can be large; an effect the other way counts as inactive or inconclusive.
Assays:
[1] = molecular target: Aldehyde dehydrogenase, mitochondrial (Homo sapiens) (UniProt P05091); assay: qHTS for Inhibitors of the Aldehyde Dehydrogenase Family (ALDH2) Primary screen (AID 2061308); further: nearly all actives have a fitted effect of over 55% in size
[2] = molecular target: Retinaldehyde dehydrogenase 3 (Homo sapiens) (UniProt P47895); assay: qHTS for Inhibitors of the Aldehyde Dehydrogenase Family (ALDH1A3) Primary screen (AID 2061315)

O=C(Nc1ccc(-n2cncn2)c(C(F)(F)F)c1)Nc1nnc(-c2ccncc2)s1 was tested, and the Potency [1] was “inactive” and the Potency [2] was “inactive”.

In the case of Cc1ccc(OCCn2c(CCNC(=O)c3ccsc3)nc3ccccc32)cc1, the Potency [1] is reported as “inactive” and the Potency [2] is reported as “inactive”.

In the case of Cc1c(P(=S)(c2ccccc2)c2ccccc2)[n+]2ccccc2n1CCCCc1ccccc1, the Potency [1] is reported as “inactive” and the Potency [2] is reported as “inactive”.

For O=C1CCCC2=C1C(c1ccncc1)N=C(Nc1nc3ccccc3o1)N2 (stereo not given), the Potency [1] was “inactive” and the Potency [2] was “inactive”.

With O=S(=O)(NCC1CN(S(=O)(=O)c2ccc3c(c2)OCCO3)C1)c1c(F)cccc1F the Potency [1] was “inactive” and the Potency [2] was “inactive”.

In the case of OC(c1ccccc1)(c1ccccc1)c1cnc2ccccn12, the Potency [1] is reported as “inactive” and the Potency [2] is reported as “inactive”.

For Cc1ccc(OCCn2c(CCNC(=O)c3cc(N)ccc3N)nc3ccccc32)cc1, the Potency [1] was “inactive” and the Potency [2] was “inactive”.

With CC(=O)Nc1cccc(S(=O)(=O)Nc2ccc(C)c(C)c2)c1 the Potency [1] was “inactive” and the Potency [2] was “inactive”.

With COc1ccc(CN(Cc2ccccc2)C(=O)c2ccccc2O)cc1COc1ccc(NC(C)=O)cc1 the Potency [1] was “inactive” and the Potency [2] was “inactive”.

For CC(C)COc1ccc(-c2csc(N3CCC(C(N)=O)CC3)n2)cc1, the Potency [1] was “inactive” and the Potency [2] was “inactive”.

In the case of CN(C)c1ccc2nc(NC(=S)N3CCN(c4cccc(C(F)(F)F)c4)CC3)sc2c1, the Potency [1] is reported as “inactive” and the Potency [2] is reported as “inactive”.

Cc1cc2c(s1)c1cnn(Cc3ccc4ccccc4c3)c(=O)c1n2C was tested, and the Potency [1] was “inactive” and the Potency [2] was “inactive”.

With c1ccc(CNCc2nnc(-c3cc4ccccc4[nH]3)s2)cc1 the Potency [1] was “inactive” and the Potency [2] was “inactive”.

With O=C(OCc1c(-c2ccccc2)no[n+]1[O-])c1ccccc1 the Potency [1] was “inactive” and the Potency [2] was “inactive”.

With Cc1cc2[nH]c3c(=O)n(Cc4ccccc4F)ncc3c2s1 the Potency [1] was “inactive” and the Potency [2] was “inactive”.

O=C1CCCC2=C1C(c1ncccc1Br)N=C(Nc1nc3ccccc3o1)N2 (stereo not given) was tested, and the Potency [1] was “inactive” and the Potency [2] was “inactive”.

For Cc1cccc(CNc2ccnc(-c3cc(C(F)(F)F)cc(C(F)(F)F)c3)n2)c1, the Potency [1] was “inactive” and the Potency [2] was “inactive”.

For O=C1CCc2cc(S(=O)(=O)Nc3ccc4ncccc4c3)ccc2N1, the Potency [1] was “inactive” and the Potency [2] was “inactive”.

For FC(F)(F)c1cccc(N2CCN(C(=S)Nc3nccc4ccccc34)CC2)c1, the Potency [1] was “inactive” and the Potency [2] was “inactive”.

In the case of O=c1c2ccccc2nc2sc(Nc3cccc(-c4ccncc4)c3)nn12, the Potency [1] is reported as “inactive” and the Potency [2] is reported as “inactive”.

Cc1ccc(S(=O)(=O)Nc2cnccc2C(=O)Nc2nc(-c3ccccc3Cl)cs2)cc1 was tested, and the Potency [1] was “inactive” and the Potency [2] was “inactive”.

O=C1CCCC2=C1C(c1cccc(Oc3ccccc3)c1)N=C(Nc1nc3ccccc3o1)N2 (stereo not given) was tested, and the Potency [1] was “inactive” and the Potency [2] was “inactive”.

COc1ccc(N2C[C@]34C=C[C@H](O3)C(C(=O)O)C4C2=O)cc1OC (stereo not given in full) was tested, and the Potency [1] was “inactive” and the Potency [2] was “inactive”.

For O=[S+]([O-])(Nc1cnc2ccccc2c1)c1ccc(NCc2ccc(Cl)cc2O)cc1, the Potency [1] was “inactive” and the Potency [2] was “inactive”.

For O=C(NCCCc1ccccc1)C1CCN(c2nc(-c3ccc(Br)cc3)cs2)CC1, the Potency [1] was “inactive” and the Potency [2] was “inactive”.

CCN(C)c1ncnc2ccc(-c3ccc4c(c3)OCO4)cc12 was tested, and the Potency [1] was “inactive” and the Potency [2] was “inactive”.

CCOc1ccc(CCNC(=O)c2cc3sccc3n2CCN2CCOCC2)cc1OCC was tested, and the Potency [1] was “inactive” and the Potency [2] was “inactive”.

For CCCCNC(=S)NCCCN(Cc1ccc(Cl)c(Cl)c1)c1ccc(Br)cn1, the Potency [1] was “inactive” and the Potency [2] was “inactive”.

In the case of Cc1c(C(O)(c2ccccc2)c2ccccc2)[n+]2ccccc2n1C, the Potency [1] is reported as “inactive” and the Potency [2] is reported as “inactive”.

For CCOC(=O)C1CCN(C(=O)C(C)(C)NC(=O)Nc2ccc([N+](=O)[O-])cc2)CC1, the Potency [1] was “inactive” and the Potency [2] was “inactive”.

For CN(C)c1ccc(CNc2nc(-c3ccccc3C(F)(F)F)nc3ccccc23)cc1, the Potency [1] was “inactive” and the Potency [2] was “inactive”.

With Cc1noc(-c2sc3c(c2-c2nc4ccccc4s2)CCNC3)n1 the Potency [1] was “inactive” and the Potency [2] was “inactive”.

Cc1ccc(NS(=O)(=O)c2cc3c(cc2N[C@H](C)CO)NC(=O)CC3)cc1C was tested, and the Potency [1] was “inactive” and the Potency [2] was “inactive”.

In the case of O=[S+]([O-])(Nc1ccccc1)c1ccc(NCc2cccc(Cl)c2F)cc1, the Potency [1] is reported as “inactive” and the Potency [2] is reported as “inactive”.

COc1cccc(N2C(=O)c3ccccc3C2=O)n1 was tested, and the Potency [1] was “inactive” and the Potency [2] was “inactive”.

CC(C)(C)OC(=O)NCc1nnc(-c2cc3ccccc3[nH]2)s1 was tested, and the Potency [1] was “inactive” and the Potency [2] was “inactive”.

With Cc1nc(Nc2ccccc2)c2nc(-c3ccccc3)n(CCN3CCOCC3)c2n1 the Potency [1] was “inactive” and the Potency [2] was “inactive”.

With Cc1ccc(S(=O)(=O)Nc2cnccc2C(=O)Nc2nc(-c3ccccc3)cs2)cc1 the Potency [1] was “inactive” and the Potency [2] was “inactive”.

In the case of COc1ccc(C2=Nn3c(nnc3-c3ccccc3F)SC2)cc1OC1CCOC1 (stereo not given), the Potency [1] is reported as “inactive” and the Potency [2] is reported as “inactive”.

In the case of Cc1ccc(OCCn2c(CCNC(=O)Cc3cccc4ccccc34)nc3ccccc32)cc1, the Potency [1] is reported as “inactive” and the Potency [2] is reported as “inactive”.
